Experimental data from PubChem BioAssay (NCATS).
Results filed as inconclusive are left out. Activity calls are given as the source filed them. Calls come from the whole dose curve; as a rule, active = well fitted inhibition curve with a large enough effect; inconclusive = small, poorly fitted or top-dose-only effect; inactive = flat fitted curve, though single readings scatter.

Tests used:
Assay in all cases: Cytotoxic Profiling of Annotated Libraries Using Quantitative High-Throughput Screening (AID 1296008); note: nearly all actives have a fitted effect of over 60% in size
Conditions in all cases: Five cell lines viability, CellTiter-Glo ATP luminescence, 48-72 h; max response: active compounds read low
HaCat = tested on: HaCat
How it was run: (§1)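 Cells exposed to compounds for 48 or 72 hr at 37 degrees Celsius. Viability read as ATP-coupled luminescence with CellTiter-Glo after 10 min at room temperature.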

KB-3-1 = tested on: KB-3-1
How it was run: as §1

NIH3T3 = tested on: NIH3T3
How it was run: as §1

Measured: max response
% is set by controls: 0 for no effect and ±100 for the full control effect.

Cc1ccc(Cc2c(C)nc3nc(SCC(=O)NCCN4CCNCC4)nn3c2C)cc1
inactive: HaCat -12.4% | KB-3-1 | NIH3T3 -3.32%

CC1(C)CC2=C3C=CC4C5(C)CCC(O)C(C)(C)C5CCC4(C)C3(C)CCC2(C)C(O)C1 (stereo unspecified)
inactive: HaCat -3.58% | KB-3-1 -4.92% | NIH3T3 -2.26%

C=C[C@]1(C)C[C@H](O)[C@@H]2[C@H](OC(=O)[C@@H]2C)C1/C(C)=C/O[C@@H]1O[C@H](CO)[C@@H](O)[C@H](O)[C@H]1O (stereo partly specified)
inactive: HaCat -9.44% | KB-3-1 0.273% | NIH3T3 -22.7%

O=C(COc1cccc2c(=O)[nH]ccc12)c1ccccc1
inactive: HaCat -15.5% | KB-3-1 7.28% | NIH3T3 1.93%

CC(=O)OC1CC2(C)C3=CCC4(C)C5C(O)C(O)C(C(C)C)C5(C)CCC4(C)C3CCC2C(C)(C)C1OC1OC(CO)C(O)C(O)C1O (stereo unspecified)
inactive: HaCat -3% | KB-3-1 2.57% | NIH3T3 4.87%

CC(C)(O)C1CCC(C)(C2CCC3(C)C4CCC5C(C)(C(=O)OC6OC(CO)C(O)C(O)C6O)C(O)CC(O)C56CC46CCC23C)O1 (stereo unspecified)
inactive: HaCat | KB-3-1 -9.11% | NIH3T3 -1.85%

COC(=O)c1ccc(OC(CO)C(O)c2ccc(O)c(OC)c2)c(OC)c1 (stereo unspecified)
inactive: HaCat 1.74% | KB-3-1 -5.47% | NIH3T3 -1.03%
